HCMV inh – inhibitors of human cytomegalovirus; HFF cells, HCMV-luciferase reporter, 72 h; stronger effect = lower value; activity change, negative = inhibition, % at 57.5 µM; 410,000 tested, 4.5% active; in the data active = activity change below about -60%; inconclusive = no clear call, values can overlap the other calls; inactive = above about -39%; note: % is set by controls: 0 for no effect and ±100 for the full control effect
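Two compound doses tested in HFFs infected with HCMV-luciferase, MOI 1 PFU/cell, 72 h at 37C. Lysate luminescence read with OneGlo; data normalized against buffer-only and 10uM Salinomycin inhibitor controls.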
Pf growth 96h – inhibits malaria parasite growth, 96 h | Potency, µM (highest dose often 28.7 µM), for the others: at the highest dose activity change, negative = inhibition, actives largely listed as inhibitors | 320,000 tested, 6.9% active | P. falciparum luciferase reporter growth, 96 h; note: potency is the fitted concentration of half-maximal effect; % is set by controls: 0 for no effect and ±100 for the full control effect
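Plates of compound plus infected erythrocytes (2% hematocrit, 0.05% parasitemia final) incubate 96 hours, 37 C, 5% CO2. Detection reagent added; reduced luminescence from the parasites' luciferase reporter flags inhibition.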
HCV inh – blocks hepatitis C virus; Huh7.5.1 HCVcc-Cre infection, luciferase reporter, 44 h; Potency, µM (series often up to 41.8 µM), for the others: at the highest dose activity change, negative = inhibition, hits mostly inhibitors; 340,000 tested, 3.4% active; AID 651820; note: potency is the fitted concentration of half-maximal effect; % is set by controls: 0 for no effect and ±100 for the full control effect
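1,000 cells/well; 4 h culture; + compound; + HCVcc-Cre (~0.5 moi); 44 h; luciferase substrate, RT 15 min; read 15 sec.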
SARS PLP yeast – SARS-CoV PLP inhibition in yeast; 330,000 tested, 0.19% active; Potency, µM (top dose mostly 32.9 µM), for inactives: at the highest dose activity, positive = growth rescue, actives largely listed as activators; S. cerevisiae expressing SARS-CoV PLpro, growth rescue; AID 485353; calls by dose curve; note: potency is the fitted concentration of half-maximal effect; 0% is about no effect; nearly all actives have a fitted effect of over 55% in size
Sm TGR block – blocks Schistosoma mansoni thioredoxin glutathione reductase; AID 485364; Potency, µM (highest dose often 114 µM), inactives show at the highest dose activity change, negative = inhibition, hits mostly inhibitors; purified TGR, DTNB reduction, TNB absorbance 405 nm; 360,000 tested, 3% active; Q962Y6; note: potency is the fitted concentration of half-maximal effect; % is set by controls: 0 for no effect and ±100 for the full control effect; nearly all actives have a fitted effect of over 60% in size
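Kinetic colorimetric format: TGR-catalysed, NADPH-driven DTNB reduction monitored via TNB absorbance. Enzyme dispensed at 20 nM; compound exposure 15 min at room temperature before reaction start.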
Pf growth 48h – inhibits P. falciparum growth in the first generation, 48 h; P. falciparum luciferase growth in erythrocytes, 48 h; 310,000 tested, 5.9% active; Potency, µM (series often up to 28.7 µM), without a hit: at the highest dose activity change, negative = inhibition, actives largely listed as inhibitors; note: potency is the fitted concentration of half-maximal effect; % is set by controls: 0 for no effect and ±100 for the full control effect
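Luminescence readout; reporter = integrated firefly luciferase in P. falciparum. RBC culture at 2% hematocrit, 0.1% parasitemia final, 37 C/5% CO2; decreased signal taken as growth inhibition.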
* marks the source's active call; other numbers are inactive results; [ ] = dose if it differs, or a comment. Sampled rows, rich in hits. Any-hit rate of the full collection: about 15%. Unless noted, calls come from the whole dose curve; as a rule, active = well fitted curve in the direction sought with a large enough effect; inconclusive = small, poorly fitted or top-dose-only effect, or another doubt; inactive = no such curve, though single readings can be large; an effect the other way counts as inactive or inconclusive.

What do the screens show for `COc1ccc(N=C2SC(C(=O)Nc3ccc(OC)cc3)CC(=O)N2CCN2CCOCC2)cc1` (stereo unspecified)?
HCMV inh: 33; Pf growth 96h: -14%; HCV inh: 19%; SARS PLP yeast: 5%; Sm TGR block: -29%; Pf growth 48h: 2%

How did O=C(COc1ccc(S(=O)(=O)N2CCOCC2)cc1)NC1CCCCC1 do in these assays?
HCMV inh: 33; Pf growth 96h: 12µM*; HCV inh: -15%; SARS PLP yeast: 1%; Sm TGR block: -1%; Pf growth 48h: inconclusive

How did CCOc1ccc(NS(=O)(=O)c2cc(NC(=O)c3ccc(C)cc3)ccc2Cl)cc1 do in these assays?
HCMV inh: -38; Pf growth 96h: inconclusive; HCV inh: 7.9µM*; SARS PLP yeast: -23%; Sm TGR block: -2%; Pf growth 48h: inconclusive

Results for CC(C)CCN(Cc1ccco1)S(=O)(=O)c1csc(C(N)=O)c1 ?
HCMV inh: 0; Pf growth 96h: -21%; HCV inh: 7%; SARS PLP yeast: -2%; Sm TGR block: inconclusive; Pf growth 48h: 7%

Results for COc1cc2c(cc1OC)CN(C(=O)c1nn(Cc3ccccc3)c(=O)c3ccccc13)CC2 ?
HCMV inh: inconclusive; Pf growth 96h: inconclusive; HCV inh: 10µM*; SARS PLP yeast: -27%; Sm TGR block: -4%; Pf growth 48h: 10µM*

Results for CCOC(=O)c1ccc(NC(=O)c2nc[nH]c2C(=O)NC2CCN(C(=O)OC(C)(C)C)CC2)cc1 ?
HCMV inh: 5; Pf growth 96h: inconclusive; HCV inh: 25%; SARS PLP yeast: 9%; Sm TGR block: 15%; Pf growth 48h: 10µM*

What do the screens show for `Cc1cccc(/C=C/C(=O)c2cc(Br)ccc(=O)c2O)c1`?
HCMV inh: -104*; HCV inh: 14µM*; SARS PLP yeast: 16%; Sm TGR block: 2%; Pf growth 48h: inconclusive

How did CCCCSCCCNC(=O)c1c[nH]c2ccc(S(=O)(=O)Nc3cccc(OC)c3)cc2c1=O do in these assays?
HCMV inh: inconclusive; Sm TGR block: 7%

How did COc1cccc(N2CCN(C(=O)c3ccc(CSc4nc5ccncc5[nH]4)cc3)CC2)c1 do in these assays?
HCMV inh: -87*; Pf growth 96h: 53%; HCV inh: inconclusive; SARS PLP yeast: 0%; Sm TGR block: -14%; Pf growth 48h: inconclusive

Results for CCOc1ccccc1N1CC(C(=O)Nc2c(C)n(C)n(-c3ccccc3)c2=O)CC1=O (stereo unspecified) ?
HCMV inh: -23; Pf growth 96h: -10%; HCV inh: -4%; SARS PLP yeast: -1%; Sm TGR block: -5%; Pf growth 48h: 28%

What do the screens show for `Cc1c(NS(=O)(=O)c2ccc3c(c2)OCCO3)cccc1-c1nc2cccnc2s1`?
HCMV inh: -40; Pf growth 96h: inconclusive; HCV inh: 13µM*; SARS PLP yeast: -25%; Sm TGR block: -3%; Pf growth 48h: -14%

What do the screens show for `Cc1ccc(CNC(=O)c2ccc(N3CCC4(CC3)CC(c3cccc(Br)c3)=NO4)c(NC(=O)c3c(Cl)cccc3Cl)c2)cc1`?
HCMV inh: -3; Pf growth 96h: 9.3µM*; HCV inh: 8%; SARS PLP yeast: 2%; Sm TGR block: -4%; Pf growth 48h: 5.9µM*

Results for CC12CCC(C(=O)Nc3cccc(Cl)c3)(C(Br)C1=O)C2(C)C (stereo unspecified) ?
HCMV inh: -31; Pf growth 96h: 15µM*; HCV inh: 29%; SARS PLP yeast: -7%; Sm TGR block: 4%; Pf growth 48h: inconclusive

Results for O=C(O)C1(c2ccccc2)CCN(S(=O)(=O)c2ccc(Cl)cc2)CC1 ?
HCMV inh: -19; Pf growth 96h: inconclusive; HCV inh: 29%; SARS PLP yeast: 4%; Sm TGR block: 0%; Pf growth 48h: -10%

Results for COc1ccc(CN2C(=O)c3ccccc3C2c2nnnn2-c2c(C)cccc2C)cc1OC (stereo unspecified) ?
HCMV inh: -15

How did CCN(C(=O)CCS(=O)(=O)c1cccc2nonc12)c1ccc(C)c(C)c1 do in these assays?
HCMV inh: -19; Pf growth 96h: inconclusive; HCV inh: 9%; SARS PLP yeast: 9%; Sm TGR block: 40µM*; Pf growth 48h: -16%

How did c1ccc(CC2=NCCN2)cc1 do in these assays?
HCMV inh: -3; Pf growth 96h: inconclusive; HCV inh: 23%; SARS PLP yeast: 1%; Sm TGR block: 4%; Pf growth 48h: -26%[12.8 µM]

How did COC(=O)c1ccsc1-n1cc(C#N)c(=O)n(C)c1=O do in these assays?
HCMV inh: -9; Pf growth 96h: 56%; HCV inh: inconclusive; SARS PLP yeast: 2%; Sm TGR block: -3%; Pf growth 48h: 7%

Results for Cc1ccc(-c2cc3nn(-c4ccccc4)c(N)c3c(=O)o2)cc1 ?
HCMV inh: -12; Pf growth 96h: 81%; HCV inh: 10µM*; SARS PLP yeast: 0%; Sm TGR block: -23%; Pf growth 48h: 34%

How did COc1ccccc1N(C(=O)c1snc(C(N)=O)c1N)C(C(=O)NCc1ccccc1)c1ccc(O)cc1 (stereo unspecified) do in these assays?
HCMV inh: 40; Pf growth 96h: -20%; HCV inh: -23%; SARS PLP yeast: 10%; Sm TGR block: 2%; Pf growth 48h: inconclusive

How did O=S(=O)(c1ccc(F)cc1)N1CN(Cc2ccco2)c2nc3ccccc3nc21 do in these assays?
HCMV inh: 5; HCV inh: -15%; SARS PLP yeast: -12%; Sm TGR block: inconclusive

What do the screens show for `c1ccc(-n2cnc3ccccc32)cc1`?
HCMV inh: -93*; Pf growth 96h: 103%; HCV inh: -1%; SARS PLP yeast: 5%; Sm TGR block: -1%; Pf growth 48h: 32%

How did COCCNC(=O)C1(C)CCN(C(=O)c2ccc3sccc3c2)C1 (stereo unspecified) do in these assays?
HCMV inh: -33

How did O=C(O)/C=C/C(=O)Nc1ccccc1-c1ccccc1NC(=O)/C=C/C(=O)O do in these assays?
HCMV inh: -15; Pf growth 96h: inconclusive; HCV inh: 26%; SARS PLP yeast: 1%; Sm TGR block: 8.9µM*; Pf growth 48h: 0%

What do the screens show for `COc1ccc(Cc2nc(C(=O)Nc3ccc(F)cc3)cs2)cc1`?
HCMV inh: -25; Pf growth 96h: -1%; HCV inh: 10µM*; SARS PLP yeast: -15%; Sm TGR block: -8%

How did Cn1c(SCC(=O)N(C2CCCCC2)C2CCCCC2)nnc1-c1cccs1 do in these assays?
HCMV inh: -33; HCV inh: 11%; SARS PLP yeast: 3%; Sm TGR block: 3%; Pf growth 48h: 12µM*

Results for O=C(Nc1ccccc1-c1ccccc1)c1ccccc1Br ?
HCMV inh: -28; Pf growth 96h: 0%; HCV inh: -8%; SARS PLP yeast: -6%; Sm TGR block: -18%; Pf growth 48h: 0%

What do the screens show for `CN(C)CCC(C(=O)c1ccccc1)c1ccccn1` (stereo unspecified)?
HCV inh: -9%

Screens (PubChem BioAssay)
